PKA kinase inh: inhibitors of human PKA kinase activity, primary screen, biochemical, ATP-depletion luminescence, Kemptide substrate | cAMP-dependent protein kinase catalytic subunit alpha (Homo sapiens), P17612 | PKA Kemptide phosphorylation, Kinase-Glo ATP luminescence | inhibition, % at 6 µM | 65,000 tested, 0.1% active;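 active means inhibition above the screen-wide mean inhibition plus 3 SD, cut at about 21% in these data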
hDAT+cocaine: changed hDAT dopamine uptake under cocaine IC80, either direction, primary screen, cocaine antagonist project, cell-based, LLC-PK1 hDAT, [14C]-dopamine uptake, MLSMR. 110,000 tested, 1.3% active. B-score at 10 µM. LLC-PK1 hDAT cells, [14C]-dopamine uptake with cocaine IC80; actives deviate in either direction. Sodium-dependent dopamine transporter (Homo sapiens), Q01959;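 active means Z score or B-score, a plate-position-corrected score, falls beyond the plate's 99.7% confidence bounds, in either direction; inactive means both scores lie inside the 99.7% bounds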;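 further: scored against the spread of the other compound wells on the same plate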
D1 mod: D1 CRE-luciferase signal change, two-sided – cell-based, HEK293 D1, dopamine EC30, D1 allosteric modulator project, primary screen; D(1A) dopamine receptor (Homo sapiens), P21728; dopamine EC30 potentiation; actives deviate in either direction; B-score at 10 µM; 58,000 tested, 5.9% active; AID 641, 2007;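 active means luminescence count or its row- and column-corrected plate score outside the 99.7% band of the plate's sample wells, on either side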
ROCK2 inh: inhibitors of human ROCK2 kinase, primary screen, biochemical, high-throughput, luminescence; Rho-associated protein kinase 2 (Homo sapiens), O75116; purified ROCK2, Kinase-Glo ATP depletion luminescence; inhibition, % at 6 µM; 60,000 tested, 0.35% active; AID 604, 2007;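 active means inhibition above the screen-wide mean inhibition plus 3 SD, cut at about 18% in these data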;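 further: plate controls were DMSO wells for no effect and Y-27632 control wells after no-enzyme background subtraction for full effect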
Target sequence (O75116 whole entry, looked up): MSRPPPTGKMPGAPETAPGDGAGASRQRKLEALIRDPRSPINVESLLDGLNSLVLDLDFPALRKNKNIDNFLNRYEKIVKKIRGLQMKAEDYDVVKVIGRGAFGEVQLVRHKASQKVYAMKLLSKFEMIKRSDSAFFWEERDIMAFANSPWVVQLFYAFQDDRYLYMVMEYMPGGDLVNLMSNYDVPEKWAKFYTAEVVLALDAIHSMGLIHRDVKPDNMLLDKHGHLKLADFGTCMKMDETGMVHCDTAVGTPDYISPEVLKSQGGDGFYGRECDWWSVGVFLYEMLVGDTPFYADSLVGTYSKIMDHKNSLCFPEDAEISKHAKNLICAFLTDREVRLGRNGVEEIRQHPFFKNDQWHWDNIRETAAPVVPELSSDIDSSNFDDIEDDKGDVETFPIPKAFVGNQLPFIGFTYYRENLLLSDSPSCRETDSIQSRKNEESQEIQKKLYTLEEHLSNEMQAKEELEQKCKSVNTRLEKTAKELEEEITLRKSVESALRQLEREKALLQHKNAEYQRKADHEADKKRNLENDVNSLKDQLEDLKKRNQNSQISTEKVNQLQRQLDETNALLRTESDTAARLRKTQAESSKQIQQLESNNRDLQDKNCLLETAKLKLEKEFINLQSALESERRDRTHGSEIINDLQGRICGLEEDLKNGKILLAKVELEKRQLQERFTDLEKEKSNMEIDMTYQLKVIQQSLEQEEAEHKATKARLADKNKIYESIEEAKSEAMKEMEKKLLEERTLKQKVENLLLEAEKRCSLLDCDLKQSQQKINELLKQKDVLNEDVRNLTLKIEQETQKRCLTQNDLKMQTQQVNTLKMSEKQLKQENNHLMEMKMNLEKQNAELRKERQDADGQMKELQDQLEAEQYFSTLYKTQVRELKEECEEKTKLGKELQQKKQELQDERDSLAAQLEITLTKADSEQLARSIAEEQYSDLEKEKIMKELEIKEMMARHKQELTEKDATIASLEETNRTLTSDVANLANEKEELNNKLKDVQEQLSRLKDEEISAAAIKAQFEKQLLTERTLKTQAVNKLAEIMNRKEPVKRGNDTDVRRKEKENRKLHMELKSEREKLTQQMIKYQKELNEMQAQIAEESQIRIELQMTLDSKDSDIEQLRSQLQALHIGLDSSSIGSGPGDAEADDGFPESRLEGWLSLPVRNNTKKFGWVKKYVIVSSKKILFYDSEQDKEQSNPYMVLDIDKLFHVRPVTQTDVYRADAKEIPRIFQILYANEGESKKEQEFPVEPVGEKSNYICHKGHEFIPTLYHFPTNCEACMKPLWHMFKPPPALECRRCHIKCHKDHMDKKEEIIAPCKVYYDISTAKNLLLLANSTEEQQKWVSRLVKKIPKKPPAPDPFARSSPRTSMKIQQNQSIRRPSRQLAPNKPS
D1 PAM confirm: D1 receptor positive allosteric modulators, retest, confirmation, cell-based, HEK293 D1, CRE-luciferase, duplicate | luminescence at 10 µM | shares compounds with D1 mod | dopamine EC30 potentiation; hits give high values | 2,200 tested, 88% active | AID 642, 2007;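 active means luminescence in either of two replicates above the same-plate mean plus 3 SD of the low-dose dopamine control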
D1 ag no DA: D1 receptor agonism without dopamine, confirmation, mechanism study for D1 allosteric modulator project, cell-based, HEK293 D1, CRE-luciferase, secondary assay 1; 1,900 tested, 0.8% active; AID 646, 2007; shares compounds with D1 mod; luminescence at 10 µM; luminescence, no dopamine; hits give high values; in the data active means luminescence above about 3900
Isoprot counter: alters isoproterenol CRE-luciferase response in HEK293 cells; shares compounds with D1 mod; HEK293 D1 CRE-luciferase, isoproterenol EC30 counter-screen; calls only at 10 µM; 2,200 tested, 63% active; AID 647;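 active means luminescence in either replicate above plate mean of wells with a partly effective reference agonist dose plus 3 SD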;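 further: isoproterenol raises cAMP through native beta-adrenoceptor Gs so signal bypasses D1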
An asterisk follows results filed as active; i = inactive; nt = no result given; + = active, no number. This excerpt belongs to a sample that is enriched for hits.

SMILES	PKA kinase inh	hDAT+cocaine	D1 mod	ROCK2 inh	D1 PAM confirm	D1 ag no DA	Isoprot counter
O=c1c2ccccc2nc(SCc2cn3ccsc3n2)n1-c1ccccc1	0	0.095	nt	4	nt	nt	nt
CC(=Nc1ccc(C)cc1)c1sc2ccccc2c1O	nt	-1.1	nt	nt	nt	nt	nt
CSc1cc(/C=N/O)c(SC)s1	3	-0.44	6.9*	6	12744*	1664	i
CCn1c2ccccc2c2nnc(SCc3ccc(C(=O)OC)o3)nc21	8	0.48	5.6*	6	9356*	1384	+
Cc1cc(C)cc(SCc2noc(C(=O)NCCN(C)C)c2C(=O)NCCN(C)C)c1	nt	0.31	nt	nt	nt	nt	nt
CSc1nc2c(c(=O)n1C)SC(C)C2 (stereo not given)	7	-0.83	2.7	6	nt	nt	nt
O=c1c2ccccc2nc(SCc2cn3ccsc3n2)n1-c1ccccc1F	16	0.00018	5.7*	4	14876*	1836	+
CCNC(=O)c1ccccc1NC(=O)c1cccc(S(=O)(=O)N2CCC(C)CC2)c1	10	0.71	0.66	6	nt	nt	nt
COC(=O)CSC1=C(C#N)C(c2cccc(OC)c2)CC(=O)N1 (stereo not given)	4	-0.99	1.9*	2	5484	1664	i
Cn1c(Oc2ccccc2NCc2cccc(Br)c2)cc(=O)n(C)c1=O	nt	0.38	nt	nt	nt	nt	nt
Cc1ccc2cc(C(=O)O)c(C)nc2c1	nt	-0.58	nt	nt	nt	nt	nt
COc1cccc(/C=N/n2c(SC)nnc2-c2ccccc2)c1O	15	-0.18	-2.3	7	nt	nt	nt
Cc1cc(C)n(CCc2nc3c4ccccc4n(CC(=O)Nc4ccc(Cl)cc4F)c(=O)n3n2)n1	2	nt	0.024	4	nt	nt	nt
COc1ccc(NC(=O)CC2Oc3ccc(C)cc3NC2=O)cc1 (stereo not given)	2	-1.2	nt	3	nt	nt	nt
O=c1[nH]c2c(s1)C(c1ccco1)C1C3CCC(C3)C1S2 (stereo not given)	2	-1	26*	nt	19088*	1756	+
COc1ccc(CC(=O)N2CCN(c3ccccn3)CC2)cc1OC	5	0.86	0.63	1	nt	nt	nt
COc1ccc(-c2cc(C(F)F)n3ncc(C(=O)N4CCN(C(=O)c5ccco5)CC4)c3n2)cc1	6	1.8	9.4*	7	13496*	1536	+
Cc1ccc(Cn2ncc3c(N4CCCC4)ncnc32)cc1	7	1.1	2.7*	6	10768*	1564	+
COc1ccc(C2CC(=O)Nc3ccccc3S2(=O)=O)cc1OC (stereo not given)	4	-0.84	2.9*	2	9916*	1608	i
Brc1ccccc1Cn1c(-c2cncs2)nc2ccccc21	5	-0.19	10*	-3	19056*	1708	+
Cc1cc(NC(=O)c2cc(-c3ccco3)on2)n(-c2ccccc2)n1	8	0.048	1.2	10	nt	nt	nt
CCCN(CCC)C(=O)Cn1c(=O)n(CCCCC(=O)NC2CCCC2)c(=O)c2ccccc21	0	-0.69	-0.23	-1	nt	nt	nt
Cc1cc(C)cc(NC(=O)C/C(N)=N/O)c1	nt	0.41	nt	nt	nt	nt	nt
COc1ccc(C2/C=C\CN(C(=O)c3ccccc3)[C@H](Cc3ccccc3)C(=O)N2Cc2ccc(F)cc2)cc1 (stereo not given in full)	nt	-1.1	nt	nt	nt	nt	nt
COc1ccc(/C=N/n2c(N)nc3ccccc32)cc1OC	16	0.089	9.5*	12	21348*	1544	+
SMILES	PKA kinase inh	hDAT+cocaine	D1 mod	ROCK2 inh	D1 PAM confirm	D1 ag no DA	Isoprot counter
CCN(CC)CCNC(=O)c1nn(-c2ccc(C)cc2)c(=O)c2c1c1ccccc1n2C	2	1.3	0.13	-2	nt	nt	nt
OCCNc1nc(C2CC2)nc2c1nnn2Cc1ccccc1Cl	-5	-0.46	8.9*	-1	14928*	1728	i
CCOC(=O)C1=C(NC(=O)c2ccc(Br)o2)Nc2ccccc2N=C1	-2	1.1	19*	-3	24204*	1580	+
CN1CCN(c2ccc(Cl)cc2NC(=O)c2cccc(S(=O)(=O)N(C)C)c2)CC1	8	0.26	5.2*	3	13264*	1580	i
CC(=O)c1c(O)c(C)c(-c2ccccc2)n(-c2ccccc2)c1=O	nt	-0.0085	nt	nt	nt	nt	nt
COc1ccc2nc(SCC(=O)N3CCCCCC3)c(C#N)cc2c1	-3	0.34	3.5*	3	10688*	1852	i
Cc1c(C(=O)NC2CCCc3ccccc32)oc2ccc(S(=O)(=O)N3CCOCC3)cc12 (stereo not given)	5	0.21	6*	nt	7816*	1568	+
CC(NC(=O)C1CCCCC1)C(c1cccs1)N1CCN(C)CC1 (stereo not given)	4	-0.58	nt	2	nt	nt	nt
CCn1nnnc1NCc1cccn1C	7	0.41	-0.16	17	nt	nt	nt
CN(Cc1ccccc1)c1nc2c(c(=O)[nH]c(=O)n2C)n1C	1	0.3	-0.12	4	nt	nt	nt
N#Cc1c(-c2cccs2)cc(C2CC2)nc1SCC(N)=O	nt	1.1	nt	nt	nt	nt	nt
CCn1c(=O)c2c(n3cnnc13)-c1ccccc1CC21CCCCC1	0	-0.0052	26*	2	16572*	1652	+
CC(C)[C@H](NC(=O)OC(C)(C)C)c1nnc(SCC(=O)Nc2ccc(Br)cc2)o1	-6	-0.41	-1	-3	nt	nt	nt
CCOC(=O)Nc1sc(C)nc1-c1ccccc1	10	-0.31	3.7*	2	5108	1368	i
CCOC(=O)C1C(=O)NC(c2ccccc2)=NC1c1ccc(Cl)cc1 (stereo not given)	nt	0.82	nt	nt	nt	nt	nt
Fc1cccc(Cl)c1Cn1nnc(-c2ccc3c(c2)OCO3)n1	10	-2.5	0.058	7	nt	nt	nt
CCOC(=O)N1CCN(CC(O)c2ccc3cc[nH]c3c2)CC1 (stereo not given)	0	0.65	-0.8	0	nt	nt	nt
Cc1csc2nc(CNC(=O)C3CCCCC3)cn12	9	0.19	3*	4	7124	1524	i
Cc1cc(-c2cccs2)c2c(n1)sc1c(=O)[nH]c(=O)[nH]c12	3	0.52	9.9*	5	13116*	1580	i
CCn1ncc2c1C(=O)NC1c3ccccc3C(=O)N21 (stereo not given)	-4	-0.72	17*	4	21460*	nt	+
